These results are taken from the supplement of paper PMC6555819.

This test concerns VDR:RXRa (NR concentration 270 nM, RXRa partner concentration 90 nM). Kind of test: PBM binding z-score (relative to random genomic background probes); higher = stronger binding; sequences stand for … in GC…GCGATTGACAGCGTAGAATGAAGG
Here is the method: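 Protein-binding microarray (Agilent 4x180K custom design, double-stranded 60-nt probes: 5' GC cap, 34-nt variable region, 24-nt constant primer region; full probe sequence given). Purified or IVT nuclear receptor:RXRα heterodimers (3:1 NR:RXRα, mostly 270:90 nM) or homodimers were incubated for 1 h in PBS with 2% milk and no ligand, then detected with Alexa488 antibodies. Fluorescence from o1-orientation probes (~5 replicates averaged) was converted to z-scores against 500 random hg19 background probes. Variable regions are seed direct-repeat (DR0–DR5) sites, all their single-nucleotide variants and half-site ablations.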
Consider ATCTCTAGGTAACCAAGTTCAGTGTATGCCGAAC, for which the PBM binding z-score was determined as 3.91.

As for CGTATTAGTTGACCATAAGGGCAACCGAAGCTCG, the PBM binding z-score was 0.396.

Consider ATCTCTAGGTAACAAGTTCAGTAAAAGAGAGGAC, for which the PBM binding z-score is 1.96.

On to CCTCGGAGGACAACATGAGGTCAGAGCTGCCAGA, for which the PBM binding z-score is 2.98.

GATACAGGGTTAGCTAGAGGCCAGAGTATGGAAA: the PBM binding z-score turned out to be 0.139.

ATATGTAGGGTACATCCGGGTCATTCAGGCTATG displayed a PBM binding z-score of 5.09.

Sequence GCTAATTGGTCAGTAAAAGGTCACACACCGGTCG showed a PBM binding z-score of 4.07.

CCTACTGGGCCATCTGGTCATTGATATCAACGTT had a PBM binding z-score of -0.267.

For AGAATGAGGTTTTTAAGATCAGGGAATTGCGGTC, the PBM binding z-score was -0.0674.

In the case of CCTACTGGGCCATTCAGAGGTCCTTGATCATATG, the PBM binding z-score was -0.591.

Consider AGAATGAGGTAACCAAAGATCAGGGAAACGCTTG, for which the PBM binding z-score is -0.129.

GCAAGTTGGTCAGTAAAAGGTCACACACCGGTCG returned a PBM binding z-score of 4.11.

The sequence CCTAGCAGGCCAATCTGGGACACTCAAGGCTTGA registered a PBM binding z-score of -0.61.

The sequence CGTCAAAGTTCAACTAACGTAACGTAAAGCACGC returned a PBM binding z-score of 4.1.

As to TAGCCTAGGTCATTCAGGGACCAGTATAGAAAGC, the PBM binding z-score turned out to be 2.57.

In turn, TCTGGTAGATCAAGCAGGTTAAGAAAGCCTGAGT yielded a PBM binding z-score of 0.122.

For TCATATAGGTAATTCAGGTGAAAGTCGGCATCTA, the PBM binding z-score came out at 1.11.

In turn, CCTGCTGGGTCAATGGTCAGCTAAAGCAGCTCGC yielded a PBM binding z-score of 0.85.

The sequence CAGACAGGGTCAGCTAGGCCAGAGTAGGGACGGC came in with a PBM binding z-score of 3.81.

Sequence CAGCCTAGGTCGGGGCCAGTATAGGAGGAACGTT showed a PBM binding z-score of -0.53.

As to TCTTGTAGATCAAGAAGGTTAAGAAAGCCTGAGT, the PBM binding z-score was 1.16.

The sequence ACTTACGGGCCAACGAGGTTATAGCACGCGTATA displayed a PBM binding z-score of 3.84.

TCTCGGAGGACACGAAAGGTCAGAGTTCGACATC had a PBM binding z-score of 4.18.

In the case of GCGTCTGGGGCAAAGCAGGTTACCATAAGGTTGG, the PBM binding z-score is 0.117.

The sequence AGCTCTAGGTAAGACTCAGTTCAGTGAAGAACGC had a PBM binding z-score of 0.321.

For TTACCAAGGTGATCTGAGGTCGTTGATCCAACTC, the PBM binding z-score was determined as 4.13.

Take TATACAGGGTCAAAGGCCAGAGTACGAATGTCGA: the PBM binding z-score was found to be 4.8.

GCGACTGGGGCATCAGGAGGTTACCATAACTTAA came in with a PBM binding z-score of 0.558.

Regarding CGTCAAAGTTCAAGTAAGGTAACGTAAAGCACGC, the PBM binding z-score is 4.46.

Consider CGTCCAAGGTCAGCAGGCCAGTGAAAGCGACGTG, for which the PBM binding z-score was 2.58.

In the case of CCTACTGGGCCACGAAAGGTCAATGATTCAGTGA, the PBM binding z-score is 3.4.

For AGAACGAGGGCACGCTGAGTTGACAGCAGAGTAG, the PBM binding z-score stood at 2.32.

TCTAGGTGGTCACGGAGGTCACACACGACGGGTA gave a PBM binding z-score of 6.02.

Consider CATACAGGGTTAGCTAGGCCAGAGTAGGGACGGC, for which the PBM binding z-score came to 0.398.

ATCGGAAGGTCGTGAGGTGAGTATACAGAAAGGC gave a PBM binding z-score of 2.1.

The sequence ATCTCTAGGGAACCAAGTTCAGTGAATGCCGAAC displayed a PBM binding z-score of 2.1.

On to ATATGTCGGTTAAGGGTCATTCAGGTTGGTTCGC, for which the PBM binding z-score is 5.48.

In turn, GTACCAAGGTGAATAGGTCTTTGATGAGTAGGCG returned a PBM binding z-score of 0.495.

CAAATTAGGTCAAGAGGTCAAAGTCCGCTTCCCG had a PBM binding z-score of 6.35.

CGTCCAAGGCCATAGGAGGTCAGTGAAGACAGAT returned a PBM binding z-score of 2.71.
